Source: PubChem BioAssay (several laboratories)
TNF necrop inh: inhibitors of TNF-alpha triggered necroptosis, primary screen, cell-based, Jurkat FADD-/-, single concentration | Jurkat FADD-/- TNF necroptosis rescue, ATP luminescence, 24 h; 0 = TNF only, 100 = no-TNF cells | activation (protection from cell death), % at 10 µM | hit rate 0.068% among 220,000 | AID 463075, 2010;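 active = activation, meaning protection from cell death, of at least 50% relative to plate controls; inactive = activation below 50%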;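 note: necroptosis triggered by 40 ng/mL TNF-alpha added together with compound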
m-calpain inh: inhibitors of pig calpain II, primary screen, biochemical, fluorogenic peptide substrate, 1536-well | purified calpain II, 30 min | inhibition, % at 16 µM | hit rate 0.37% among 220,000 | AID 1236, 2008;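 active = inhibition above about 50%, limit read from the data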
L929 necroptosis: inhibitors of zVAD-triggered necroptosis, primary screen, L929 cells | L929 zVAD necroptosis rescue, ATP luminescence, 24 h; with zVAD 60 µM | viability rescue, % at 10 µM | hit rate 0.38% among 220,000;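 active = activation, scaled between plate controls, above about 75%, limit read from the data; inactive = activation under that limit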;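 note: 0% = zVAD with DMSO and 100% = DMSO alone without zVAD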
Efa HMGR inh: inhibitors of E. faecalis class II HMGR, primary screen, biochemical, Enterococcus faecalis | inhibition, % at 10 µM | HMG-CoA reductase (Enterococcus faecalis, mvaE) | purified E. faecalis HMGR, NADPH absorbance 340 nm kinetic | hit rate 0.41% among 190,000;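 active = inhibition above a set limit, the median over all tested compounds plus 3 SD, cut at about 9.5% in these data; inconclusive = no clear call, values can overlap the other calls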;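 note: enzyme runs in reverse so mevalonate oxidation gives rising NADPH absorbance; 0% = complete reaction with DMSO and 100% = background rate lacking mevalonate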
ROMK primary: ROMK potassium channel modulators, primary screen, cell-based, thallium flux, MLSMR library; B-score at 10 µM; ATP-sensitive inward rectifier potassium channel 1 (Homo sapiens), P48048; hit rate 2% among 130,000; Tet-inducible ROMK, thallium flux fluorescence; actives lie on both sides;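 active = signal ratio slope over the read window, or its plate-corrected B-score, at least 3 SD from the plate mean, either direction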;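 note: B-score of the F/F0 ratio slope over 7 to 12 s after thallium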
14-3-3 Bad inh: inhibitors of 14-3-3 zeta/Bad binding, primary screen, biochemical, TR-FRET, bovine 14-3-3 zeta; 14-3-3 protein zeta/delta (Bos taurus), P63103; TR-FRET 14-3-3zeta/Dy647-pBad peptide displacement, 1 h; inhibition, % at 21.7 µM; hit rate 0.71% among 220,000;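 active = inhibition above about 70%, limit read from the data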;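 note: 0% = full 14-3-3 plus peptide FRET controls and 100% = background without 14-3-3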
Target sequence (P63103 whole entry, looked up): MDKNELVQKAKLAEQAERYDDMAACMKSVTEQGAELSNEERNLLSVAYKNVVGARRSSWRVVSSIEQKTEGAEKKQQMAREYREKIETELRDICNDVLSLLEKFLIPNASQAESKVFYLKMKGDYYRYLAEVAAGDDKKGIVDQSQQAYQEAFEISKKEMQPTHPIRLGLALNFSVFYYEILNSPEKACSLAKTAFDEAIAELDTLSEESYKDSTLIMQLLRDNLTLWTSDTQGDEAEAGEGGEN
ROMK retest: ROMK channel modulator hit retest, confirmation, cell-based, thallium flux, duplicate, resupplied hits | shares compounds with ROMK primary | fluorescence ratio; hits give low values | normalized thallium flux (F/F0 slope) at 10 µM | hit rate 54% among 3,000 | AID 1917, 2009;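 active = Flux at 10 µM at least 3 SD below or above vehicle control mean in one or both replicates; inconclusive = no clear call, values can overlap the other calls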
The depositor's hits bear a star; ? = inconclusive; · = not tested or not shown. An excerpt weighted towards active compounds, which were near 3% of everything screened.

SMILES	TNF necrop inh	m-calpain inh	L929 necroptosis	Efa HMGR inh	ROMK primary	14-3-3 Bad inh	ROMK retest
O=C1NC(=O)N(c2ccccc2)C(=O)/C1=C/C=C/c1ccco1	-22	29	0	·	-9.6*	1	0.046*
CC(C)Cc1nc(N2CCNCC2)c(C#N)c2c1CCC2	1	0	-1	·	·	2	·
O=C1NC(=O)C(=Cc2cn(CCOc3ccc4c(c3)OCO4)c3ccccc23)C(=O)N1	-14	-11	-1	-3	-5.6*	31	?
COc1cc(CN2CCN(c3cc(C)ccc3C)CC2)ccc1O	-12	-24	0	-9	·	38	·
CC(C)c1cccc(C(C)C)c1OCCn1ccnc1	0	2	1	-1	0.39	19	·
O=C(/C=C/c1c[nH]c2ccccc12)c1c(O)n(CCc2ccccc2)c(=O)[nH]c1=O	0	10	1	·	·	3	0.04*
OC(CNC1CCCCC1)C(F)(F)F (stereo not drawn)	0	1	-1	2	-0.34	-5	·
CCN1C(=O)C(=Cc2ccc(N3CCOCC3)o2)C(=O)N(CC)C1=S	-4	9	1	·	·	5	0.054*
CCc1nc(N2CCNCC2)c(C#N)c2c1CSC(C)(C)C2	-1	-29	0	-6	-3.7*	-10	0.075
CC1(C)CC(=O)C=C(NCCN2CCN(C(=O)Cc3ccc(Cl)cc3)CC2)C1	-1	-14	0	-2	0.0037	-5	·
Clc1ccc2c(c1)C(OC1CN3CCC1CC3)c1ccccc1CS2 (stereo not drawn)	-2	-14	-2	1	·	-26	·
CN1CCN(c2cc(N3CCCCCC3)c(F)cc2[N+](=O)[O-])CC1	4	3	3	-1	-3.6*	-17	0.053*
CCC(=NCc1ccco1)c1c(O)n(C2CCCCC2)c(=O)[nH]c1=O	-1	11	0	0	-4*	-9	0.054*
CCOC(=O)c1cc2c(cn1)[nH]c1ccccc12	-1	-108	51	-5	·	10	?
C/C(=N\N=C(N)N)c1ccccc1	1	-18	1	·	-0.12	-4	·
Cc1cccc(-n2c(=S)[nH]c3ccccc3c2=O)n1	1	0	1	3	2.5*	-9	0.075
CN1C(=O)C(=Cc2ccc(N3CCOCC3)o2)C(=O)N(C)C1=S	-4	19	1	-6	·	-7	·
COc1ccc(CNC(C)Cc2cccs2)cc1 (stereo not drawn)	2	14	-2	-5	-0.41	-5	·
C=CCN1C(=O)/C(=C\c2ccc(N3CCOCC3)o2)C(=O)NC1=S	-2	-14	0	-1	-4.7*	-5	0.052*
CCNC(=O)[C@H]1O[C@@H](n2cnc3c(N)ncnc32)[C@H](O)[C@@H]1O	·	-9	·	5	·	-2	·
Cc1ccc(N2C(=O)NC(=O)/C(=C\C=C\c3ccco3)C2=O)cc1C	-5	-17	0	1	-8.6*	-15	0.039*
COP(=O)(OC)Oc1ccc(C(O)C(Cl)(Cl)Cl)cc1 (stereo not drawn)	0	13	0	·	·	-7	·
CCCC12CN3CC(CCC)(CN(C1)C3c1ccccn1)C2=O (stereo not drawn)	-1	-45	0	-3	-0.2	1	·
NC(=O)c1cn(C2OC(CO)C(O)C2O)c2ncnc(N)c12 (stereo not drawn)	-8	20	57	-6	4*	9	0.092
CCC(=NCC1CCCO1)c1c(O)n(-c2ccccc2C)c(=O)[nH]c1=O (stereo not drawn)	1	5	0	·	·	-2	·
Cc1c(CCN)ccc2c1[nH]c1ccccc12	-9	4	0	·	-3.2*	4	0.066*
Cc1[nH]c2c(C(F)(F)F)cccc2c1CCN	-19	-9	1	-6	-0.88	5	·
CN1OC[C@@H]2COc3ccc4ccccc4c3[C@@H]21	1	-14	-2	-7	0.031	3	·
